Results as given in PubChem BioAssay (NCI).
This is part of a sample that, as a whole, favours compounds with a hit. Of some 83,000 tested, about 20% had one in any assay.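 For each line, cells grew in 96-well plates with the test compound present at a single concentration for 48 hours.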 The source made the active and inactive calls. Rule for the calls: active = growth percent below 10; inactive = the rest.

The molecules below were run on HL-60(TB) leukemia (assay: NCI-60 one-dose screen, 48 h (100 = growth as untreated, 0 = no growth, -100 = all killed)). Details: 10 µM unless noted.
`Cc1nc2ccccc2c(/C=C/c2ccc(Br)cc2)c1C(=O)/C=C/c1ccccc1` was tested, and the growth was 2.74% (active).
With `CC(C)(C)OC(=O)NCCc1ccc(N)cc1` the growth was 89.4% (inactive).
For `Cc1cc2nc3c4ccccc4n(CCN(C)C)c3nc2cc1C`, the growth was 8.35% (active).
For `Cc1nc2ccccc2c(/C=C/c2ccc(F)cc2)c1C(N)=O`, the growth was 81.1% (inactive).
`c1cncc(-c2csc(-c3c[nH]c4ccccc34)n2)c1` was tested, and the growth was 91.9% (inactive).
In the case of `CC(C)(C)OC(=O)Nc1ccc2c(c1)C(NC(=O)Nc1cccc(C#N)c1)CC(C)(C)O2` (stereo not given), the growth is reported as 5.38% (active).
For `Cc1cccc(Oc2ccc(Nc3ncnc4ccc(NC(=O)CNCCO)cc34)cc2Cl)c1`, the growth was -26.1% (active).
For `C=C[C@H]1CCC/C=C/[C@@H]2C[C@H](O)C[C@H]2[C@H](O)/C=C/C(=O)O1`, the growth was -0.65% (active).
With `CCOC(=O)c1ccc(NC(=O)CSC(N)=O)cc1` the growth was 93.2% (inactive).
`CCCc1nc(C(C)(C)O)c(C(=O)O)n1Cc1ccc(-c2ccccc2-c2nn[nH]n2)cc1` was tested, and the growth was 107% (inactive).
With `COC(=O)C1CCCN1C(=O)[C@@H]1CCCN1C(=O)[C@H](Cc1c[nH]c2ccccc12)NC(=S)Nc1cc(C(F)(F)F)cc(C(F)(F)F)c1` (stereo not given in full) the growth was -43.8% (active).
With `C=CCn1c(SCC(=O)Nc2ccc(C(=O)/C=C/c3ccc(Cl)cc3)cc2)nnc1-c1ccccc1` the growth was 80.9% (inactive).
`CCOC(=O)c1nc2c3ccccc3ccn2c1C(=O)OC` was tested, and the growth was 94.9% (inactive).
For `CC1=CC(=O)c2cccc(NC3=NCCO3)c21`, the growth was 100% (inactive).
For `c1ccc2c(c1)Nc1ccncc1S2`, the growth was 132% (inactive).
For `COc1nc2ccccc2cc1/C=C1/C=C(c2ccccc2)NC1=O`, the growth was -8.46% (active).
For `c1ccc2c(c1)Nc1cc3ccccc3cc1N2`, the growth was 7.75% (active).
In the case of `C=C(C)C1CCC2(C)OC2C1` (stereo not given), the growth is reported as 95.6% (inactive).
With `Cn1ccnc1C(=O)/C=C/c1ccc(C(=O)Nc2ccccc2O)cc1` the growth was 0.702% (active).
With `Cc1sc2ncnc(Sc3nc4ccccc4[nH]3)c2c1C` the growth was -54.7% (active).
With `Nc1nc(N)c(N=Nc2ccccc2)c(-c2ccccc2)n1` the growth was 71.4% (inactive).
For `COc1ccc(Cl)cc1Nc1nc(C(F)(F)F)ccc1C(=O)NN`, the growth was 23.3% (inactive).
For `O=CNc1ccc2c(c1)Cc1cccc(NC=O)c1-2`, the growth was 70.6% (inactive).
In the case of `COc1cnc2c(c1)C(=O)c1c-2n(CCCn2ccnc2)c(=O)c2cc(F)ccc12`, the growth is reported as -44.5% (active).
`COC(=O)C1(C)Cc2cc(OC(C)=O)c(OC(C)=O)cc2N1` (stereo not given) was tested, and the growth was 19.8% (inactive).
For `C/C=C(/C)C(=O)O[C@@H]1CC(C)(C)CC2C34OC(=O)[C@@]21CC[C@@]3(C)[C@]1(C)CCC2C(C)(C)C(=O)CC[C@]2(C)C1C[C@@H]4Cl` (stereo not given in full), the growth was 101% (inactive).
`CC(C)CCC[C@@H](C)[C@H]1CCC2C3=CCn4c(=O)ccc(=O)n4C3CC[C@@]21C` (stereo not given in full) was tested, and the growth was -43.3% (active).
With `Cc1c(O)c(=O)n(-c2ccccc2)n1C` the growth was 119% (inactive).
With `Cc1ccc(CCC(=O)Nc2ncc(Cc3cc(Cl)ccc3Cl)s2)o1` the growth was -40.4% (active).
`CCCCOc1ccc(/C=C2/SC(N3CCCC3)=NC2=O)cc1` was tested, and the growth was 98% (inactive).
`COc1cc(NS(=O)(=O)C(C)C)cc(-c2cc(-c3ccc(N4CCNCC4)cc3)cnc2N)c1` was tested, and the growth was 78.3% (inactive).
With `CN(C)/N=C/c1ccccc1O` the growth was 97.1% (inactive).
In the case of `NC(=O)c1ncn(C2OC(CO)C(O)C2O)n1` (stereo not given), the growth is reported as 83.1% (inactive).
With `COc1ccc(/C(C)=C(\c2ccc(OCCN3CCCCCC3)cc2)c2ccc(OC(=O)c3ccccc3)cc2)cc1` the growth was 31.2% (inactive).
For `CN(C)CN1CCN(c2ccc3nc(-c4ccc5nc(-c6ccc(C(F)(F)F)cc6)[nH]c5c4)[nH]c3c2)CC1`, the growth was 59.6% (inactive).
`C=CCNC(=O)c1ccc(OC)cc1` was tested, and the growth was 87.7% (inactive).
In the case of `C#Cc1ccc(-n2c(/C=C/c3cc(OC)cc(OC)c3)nc3ncccc3c2=O)cc1`, the growth is reported as 68.1% (inactive).
In the case of `COc1ccc(C2=C/C(=C\c3ccc(Cl)cc3)C(=O)NN2C(=S)NN)cc1`, the growth is reported as 93.3% (inactive).
For `COc1ccc2[nH]c(=O)c(/C=C/C(=O)c3ccccc3OC)cc2c1`, the growth was -2.46% (active).
For `COC(=O)[C@]12CC[C@@H](C)[C@H](C)[C@@H]1C1=CC[C@@H]3[C@@]4(C)C[C@@H](OC(C)=O)[C@H](O)[C@@](C)(COC(C)=O)[C@@H]4[C@H](O)C[C@@]3(C)[C@]1(C)CC2`, the growth was -41.6% (active).
